# The panel holds about 83,000 compounds, 20% with a hit somewhere; the sample as a whole holds those more often.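 96-well plates, one dose, 48 hours. Percent growth reported; active if below 10.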 Active and inactive are the calls of the source.
# Tested on: HL-60(TB) leukemia
# Test: NCI-60 one-dose screen, 48 h (100 = growth as untreated, 0 = no growth, -100 = all killed)
# Conditions: 10 µM unless noted
row,Compound,growth
1,COc1cc(/C=C/c2cc(O)c3cc(C(C)=O)c(=O)oc3c2)cc2c1O[C@]1(C)CC[C@@H](O)C(C)(C)[C@H]1C2,4.64% (active)
2,O=C(C1CCCCC1)[C@@H]1[C@]2(C(=O)NC3CCCCC32)[C@@H]2CCCN2[C@@]12C(=O)NC1CCC(Cl)CC12 (some centres undefined),-65.9% [100 µM] (active)
3,NC(N)=NS(=O)(=O)c1ccc(Nc2ccc3nnc(-c4ccncc4)n3n2)cc1,95% (inactive)
4,Cc1ccc2nc(-c3cc4c([nH]c5ccccc54)c(-c4ccc(F)c(F)c4)n3)[nH]c2c1,48.5% (inactive)
